Screening data as filed in PubChem BioAssay.
Compounds with a hit are over-represented: about 18% of the library has one in this group of screens.
TDP1 cell CPT – qHTS for Inhibitors of human tyrosyl-DNA phosphodiesterase 1 (TDP1): qHTS in cells in presence of CPT. chicken DT40 Tdp1-/-;hTDP1 cells + 20 nM CPT, ATP luminescence, 48 h. Potency, µM (titrated, usually from 46.2 µM), usual class: inhibitors. hit rate 12% among 420,000; note: nearly all actives have a fitted effect of over 55% in size
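Cell growth measured by CellTiter-Glo luminescence after a minimum 48 h, 37 C compound exposure with 20 nM CPT in Tdp1-knockout DT40 cells stably expressing hTDP1, seeded 400/well; qHTS titration format.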
DT40 TDP1 no CPT – qHTS for Inhibitors of human tyrosyl-DNA phosphodiesterase 1 (TDP1): qHTS in cells in absence of CPT; AID 686978, 2013; DT40 Tdp1-/- hTDP1 cells, no CPT, ATP luminescence, 48 h; hit rate 15% among 420,000; Potency, µM (highest dose often 46.2 µM), hits mostly inhibitors; note: nearly all actives have a fitted effect of over 55% in size
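Chicken DT40 Tdp1-/- cells complemented with human TDP1, screened without camptothecin (DMSO vehicle only), 400 cells/well. Compounds pin-transferred, cells incubated at 37 °C for at least 48 hr. Growth read as ATP-dependent luminescence (CellTiter-Glo, 30 min at RT).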
IL-1B inflam inh – qHTS for Inhibitors of Inflammasome Signaling: IL-1-beta AlphaLISA Primary Screen. hit rate 4.7% among 360,000. THP-1 LPS/ATP IL-1B secretion, AlphaLISA, 16 h; hits give low values. activity change, % at 57.5 µM; in the data active = activity change below about -50%; inconclusive = mostly about -30% to -49%
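THP-1 cells pretreated 1 hr with compounds (up to 57.5 uM final), then stimulated with LPS (250 ng/mL final) plus ATP (1.25 mM final); secreted IL-1B measured by AlphaLISA after 16 hr, decreased signal indicating inhibition.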
TDP1 block – qHTS Assay for Inhibitors of Tyrosyl-DNA Phosphodiesterase (TDP1) | Tyrosyl-DNA phosphodiesterase 1 (Homo sapiens), Q9NUW8 | recombinant TDP1, AlphaScreen DNA substrate cleavage | Potency, µM (titrated, usually from 130 µM), hits mostly inhibitors | hit rate 0.28% among 350,000; note: nearly all actives have a fitted effect of over 40% in size
Target sequence (Q9NUW8 whole entry, looked up): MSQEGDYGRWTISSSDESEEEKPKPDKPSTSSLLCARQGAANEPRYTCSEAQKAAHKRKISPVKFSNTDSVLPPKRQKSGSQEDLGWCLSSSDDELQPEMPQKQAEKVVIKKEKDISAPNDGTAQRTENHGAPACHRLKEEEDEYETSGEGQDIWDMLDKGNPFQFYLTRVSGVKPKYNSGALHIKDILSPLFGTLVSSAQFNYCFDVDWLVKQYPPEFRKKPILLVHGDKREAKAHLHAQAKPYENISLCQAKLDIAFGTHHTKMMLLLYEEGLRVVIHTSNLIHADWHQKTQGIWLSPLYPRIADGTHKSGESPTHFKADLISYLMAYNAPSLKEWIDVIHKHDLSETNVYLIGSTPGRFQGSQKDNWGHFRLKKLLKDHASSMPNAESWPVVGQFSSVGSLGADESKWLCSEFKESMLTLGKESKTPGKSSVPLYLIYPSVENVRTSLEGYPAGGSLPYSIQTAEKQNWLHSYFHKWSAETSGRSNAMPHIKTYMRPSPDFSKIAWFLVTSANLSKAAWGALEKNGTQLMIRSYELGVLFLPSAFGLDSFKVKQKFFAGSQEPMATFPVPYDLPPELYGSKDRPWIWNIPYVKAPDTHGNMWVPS
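Signal: AlphaScreen proximity between streptavidin donor and anti-FITC acceptor beads on intact substrate. Reaction: Tdp1 1 nM, substrate 15 nM final, 5 min RT after 15 min compound preincubation.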
Six1-Eya2 blk – qHTS Assay for Inhibitors of the Six1/Eya2 Interaction; activity change, % (no concentration beside the values); AID 651725, 2012; Homeobox protein SIX1 (Homo sapiens) + Protein phosphatase EYA2 (Homo sapiens), …; hit rate 0.56% among 360,000; AlphaScreen GST-Six1/His-Eya2 binding, biochemical; hits give low values; in the data active = activity change below about -65%; inconclusive = mostly about -30% to -63%
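GST-Six1 + His-Eya2 (5X stock: 250/500 nM); Tris pH 8.0, 300 mM NaCl, 0.05% BSA, 0.02% Tween 20; GSH donor/Ni acceptor beads; 1 h 37 °C dark; AlphaScreen readout.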
CtBP-E1A blk – qHTS Assay for Inhibitors of the CtBP/E1A Interaction | AlphaScreen GST-E1A/His-CtBP binding, 1536-well; hits give low values | CtBP / adenovirus E1A interaction (AlphaScreen) | activity change, % (no concentration beside the values) | hit rate 0.49% among 340,000; in the data active = activity change below about -65%; inconclusive = mostly about -30% to -63%
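Protein mix (5X: 125 nM each GST-E1A, His-CtBP) was incubated with pinned compound 2 h at 37 deg C in dark, in 50 mM Tris pH 8.0 buffer with 300 mM NaCl. Glutathione donor and nickel acceptor beads followed; AlphaScreen signal read after 1 h.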
Numbers stand for hits; 0 = inactive; ? = inconclusive; - = no result shown; [ ] = another dose, or the depositor's remark. Unless noted, calls come from the whole dose curve; as a rule, active = well fitted curve in the direction sought with a large enough effect; inconclusive = small, poorly fitted or top-dose-only effect, or another doubt; inactive = no such curve, though single readings can be large; an effect the other way counts as inactive or inconclusive.

SMILES	TDP1 cell CPT	DT40 TDP1 no CPT	IL-1B inflam inh	TDP1 block	Six1-Eya2 blk	CtBP-E1A blk
COc1cccc(NC(=O)Nc2nnc(N3C(C)CCCC3C)s2)c1 (stereo unspecified)	?	18.4µM	0	-	0	0
COc1ccc(CCNC(=O)Nc2cccc([N+](=O)[O-])c2)cc1	?	?	0	0	0	0
COc1ccc2o/c(=N\O)c(C(=O)Nc3ccccc3OC)cc2c1	3.7µM	5.8µM	0	0	0	0
O=C(c1cccc(S(=O)(=O)NCc2ccccc2)c1)N1CCCC1	0	0	0	0	0	0
COc1ccc(C)cc1NC(=O)Cn1nc(N2CCN(c3ccccc3OC)CC2)ccc1=O	?	?	-	0	-	-
COc1cccc(-c2cnc(C(O)c3ccc(C(C)(C)C)cc3)[nH]2)c1 (stereo unspecified)	?	18.4µM	0	-	0	0
Cc1ccccc1Oc1nnc(-c2cccs2)c2ccccc12	?	?	0	0	0	0
CC(C)C[C@@H](CN1CCCC1CN1C(=S)NC[C@@H]1Cc1ccccc1)N1C[C@H](Cc2ccccc2)N(CC2CCCCCC2)C1=S (stereo partly specified)	10µM	?	0	-	0	0
O=C(NCc1ccc(Cl)cc1Cl)c1ccc2nc[nH]c2c1	0	0	0	0	0	0
COc1ccc(OCCNc2cc(N3CCOCC3)ccc2[N+](=O)[O-])cc1	?	?	0	0	?	?
Cn1nnnc1-c1cc(Br)ccc1NC(=O)c1ccccc1	0	0	0	0	0	0
O=C(Nc1cccc(S(=O)(=O)N2CCOCC2)c1)C1CCCN(C(=O)c2ccc(Cl)cc2)C1 (stereo unspecified)	?	?	0	0	0	0
O=C(NC(c1ccccc1)c1ccc2ccccc2n1)C1CCN(Cc2ccc(Cl)c(Cl)c2)CC1 (stereo unspecified)	?	15µM	?	-	0	0
Cc1ccc(C(=O)Nc2ccccc2C(=O)O)cc1S(=O)(=O)Nc1ccccc1	0	23.1µM	0	-	0	-
O=C(Cn1c(=O)oc2cc(S(=O)(=O)NCc3ccccc3)ccc21)Nc1cccc(F)c1	?	?	-	0	-	-
CN1CCN(S(=O)(=O)c2ccc(C3CCCCC3)cc2)CC1	0	0	0	0	0	0
C/C(Cn1nnc([N+](=O)[O-])n1)=N\NC(=O)c1ccc(C)cc1	13µM	15µM	0	0	0	0
COc1ccc(N2CCN(C(=O)c3cc4ccccc4o3)CC2)cc1	0	0	0	-	0	0
COC(=O)C1=C(C)N(Cc2ccccc2)C(=O)N[C@H]1c1ccco1	0	0	0	0[12.3 µM]	0	0
CCOc1ccc2nc(NC(=O)CS(=O)(=O)c3ccc(C)cc3)sc2c1	0	16µM	0	0	0	0
O=C(N/N=C/c1ccc(Cl)cc1Cl)C1CCN(c2ncc(C(F)(F)F)cc2Cl)CC1	-	-	-	0	-	-
O=C(Cc1ccccc1)n1nc(-c2ccco2)nc1SCc1ccccc1	?	?	?	0	0	0
O=C(Nc1cc(C(=O)Nc2ccccc2C(=O)O)cc(C(=O)Nc2ccccc2C(=O)O)c1)c1ccccc1	0	?	0	0	-69	?
N#Cc1c(N)oc(-c2ccco2)c1-c1ccco1	?	16µM	?	?	0	0
